In the supplement of paper PMC12632987:

T1: USP38, Q8NB14
T1 chain: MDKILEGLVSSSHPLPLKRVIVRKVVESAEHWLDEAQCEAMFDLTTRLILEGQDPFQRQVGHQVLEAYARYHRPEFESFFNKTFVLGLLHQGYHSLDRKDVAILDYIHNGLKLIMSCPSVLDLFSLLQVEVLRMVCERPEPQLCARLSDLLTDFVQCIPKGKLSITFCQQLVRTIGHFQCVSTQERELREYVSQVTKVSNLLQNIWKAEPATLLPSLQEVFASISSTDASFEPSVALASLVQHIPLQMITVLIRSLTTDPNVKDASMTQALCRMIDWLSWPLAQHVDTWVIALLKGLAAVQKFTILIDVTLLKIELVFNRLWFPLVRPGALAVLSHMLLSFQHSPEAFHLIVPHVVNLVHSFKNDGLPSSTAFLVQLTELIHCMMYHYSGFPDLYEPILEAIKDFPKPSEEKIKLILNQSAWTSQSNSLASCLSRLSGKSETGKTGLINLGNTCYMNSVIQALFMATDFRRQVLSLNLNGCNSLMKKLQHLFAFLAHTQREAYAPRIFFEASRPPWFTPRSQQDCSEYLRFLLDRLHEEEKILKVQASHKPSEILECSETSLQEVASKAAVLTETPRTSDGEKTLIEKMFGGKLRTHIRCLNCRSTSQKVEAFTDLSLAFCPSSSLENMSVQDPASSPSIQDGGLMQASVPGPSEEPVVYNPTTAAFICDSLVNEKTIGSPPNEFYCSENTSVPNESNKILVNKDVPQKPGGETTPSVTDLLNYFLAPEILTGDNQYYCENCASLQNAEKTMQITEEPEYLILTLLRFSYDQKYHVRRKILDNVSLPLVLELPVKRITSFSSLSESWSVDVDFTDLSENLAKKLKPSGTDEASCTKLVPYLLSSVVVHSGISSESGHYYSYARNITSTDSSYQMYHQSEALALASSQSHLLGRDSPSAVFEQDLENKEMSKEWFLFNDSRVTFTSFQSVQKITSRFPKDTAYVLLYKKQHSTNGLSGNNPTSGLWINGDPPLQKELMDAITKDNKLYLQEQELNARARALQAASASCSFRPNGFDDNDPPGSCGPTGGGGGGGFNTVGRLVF


Target: T1, USP38, Q8NB14
Test: median log2 fold change of GCK-ALFA target abundance (FLAG IP / Myc IP barcode read proportion) (log2 ratio); each designed protein is fused to an ALFA-tag nanobody in HEK293 cells to bring the named protein to FLAG-tagged glucokinase (GCK); Myc marks an untargeted standard; higher = target protein stabilised (more abundant)
Conditions: target protein: 3xFLAG-MCP-GCK-ALFA reporter; HEK293 landing pad (RPLP)
Procedure, shortened: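 Sequencing of reverse-transcribed, amplified circular RNA barcodes from anti-FLAG and anti-Myc immunoprecipitates provided the readout for an ALFA-nanobody-fused binder library recombined into HEK293 landing-pad cells. Those cells were induced with 2 μg mL^−1 doxycycline, transfected with a plasmid expressing a FLAG-tagged target and a Myc-tagged standard, and lysed after 48 h. Target abundance is the per-binder median log2 ratio of FLAG to Myc barcode read proportions. Only barcodes at a proportion of ≥10^−7 in both replicates and binders with ≥3 barcodes per replicate were kept, with a 10^−6 pseudocount added before the two replicates were pooled.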

Row | Binder | median log2 fold change
1 | usp_38_diff_out_14_2_86 (protein) AEEELKKKTEETKKKLKEGIELAKKIKEEVKKDPSKAEELRKKLFEKHDEIGDKVGELAKLIEEHKEIPALRKEAVKEVNELLTEYTKALLEALEELAKA | -0.431
2 | usp_38_diff_out_14_2_83 (protein) MEEEIKEKTKETLEEIEKAIKELKELEKEVKKDPSKKEEAYKKAFEKWDKAADKVGELEKLLRENKENPELNKKAKEEINEKLTKLTEEALKLLETIAEV | -0.316
3 | usp_38_diff_out_14_2_93 (protein) GEEELKKLFEETKKVLEEAIKRAEELTKEVKADPSQAEKARKELFKAWDEAGDKVGELQKKIEENKEHKELNKKIIKEVNELITKLTEAALAALEEIAAA | -0.0116
4 | usp_38_diff_out_14_2_84 (protein) MEEEIKKKTKETLKKIEEAIKRAKELKERVKKDPSLKEKAREELFKEWDEAADKVGELEKLLRENKENPELNKKAREEVNKKLTELTEVALETLELIAEV | -0.366
5 | usp_38_diff_out_14_2_81 (protein) AEEELKAATEKTLAVLDDAIKAAKELTKEVKKDPSLAEKAREKLLEEWDKAGDAVGELEKLILENKEAKETNKEAREKVNKKLDELTKAFLEALETAAEA | -0.289
6 | usp_38_diff_out_14_2_94 (protein) GEEELKKKYEETLKVLEEAIKEAKKIKEEVKKDPSIAEEKRKELFEKWDEAADKVGELQKLLEENPEHKELNKKIIEEVNKKITELTKAALEALEELAKA | 0.0575
7 | usp_38_diff_out_14_2_90 (protein) GEEELKKKYEETKKTLEEAIKKAKELKEEVKKDPSKAEEARKRLFEEWDKAADKVGELEKLIRENPEHKELNKKIIEEVNKLITELTKAALEALEAIAEA | -0.724
8 | usp_38_diff_out_14_2_87 (protein) AEEELKKATKETLKKLEEHIKLAKELAERVKKDPSTAEQAREELFASWDEVGDKVGALAKLIEENKEIPELRKKAIEEVNKKLTEATEATLAALELLAEA | -0.418
9 | usp_38_diff_out_14_2_85 (protein) AEEKIKKATEKTLKKLEEAIKLAKELKEEVKKDPSKAEKAREELFKKWDEVGDAVGELAKLLEENKEIPALNKEANEKVNEKLTELTKATLEALEELAEA | -0.606
10 | usp_38_diff_out_14_2_88 (protein) AEEELKKATEETLKKLEEGIKLAKELTKKVKEDPSQAEKAREELFKKHDEIGDAVGRLAKLIEEHKEIPALNKEAVEEVNKKLTEYTEETLKALELLAEA | -0.277
11 | usp_38_diff_out_14_2_89 (protein) GEEELEKKTKETLEKLEELIELAKKIKEEVEKDPSKAEELRKELFKKWDEVGEKVGELAKLIEEHKELPELNKKAVKEVNEKLSEATKEILEALELLAEA | -0.37
12 | usp_38_diff_out_14_2_97 (protein) GKEELEKKFKETKKVLEEAIKKAKELKKEVEKDPSKAEEARKKLFEAWDKAADKVGELQKLLEENPEYKELNKKIIEEVNKLLTELTKAALEALELIAEA | -0.467
13 | usp_38_diff_out_14_2_95 (protein) GEEELKKAAKETKEVLKKAIEEAKELEKKVKEDPSQAEQARKELFKKWDEAGDAVGKLEKLLRENPEHKELNKKIIEEVNKLINELTKAALKALETLAEA | -0.416
14 | usp_38_diff_out_14_2_92 (protein) GKEKLEEKFKETKEKLKEAIKKAKELKKEVKKDPSKAEEAREELFKAWDEAGDKVGELEKLLRENPEYKELNKKIKEEVNKLITELTEAALEALEEIAKA | -0.436
15 | usp_38_diff_out_14_2_82 (protein) AVEKIKKATEETLKVLEEAIKKFKELKKEVEADPSKAEEARKEILKAWDKAGDAVGALNKLIEENPEAKEENKEATKKVNEALTKLTKEALEALQAAAEA | -0.116
16 | usp_38_diff_out_14_2_80 (protein) AEEKLKKATEETLKVLKEAIKKAKELKKEVEADPSLAEKAREELLKAWDKAGDAVGALNKLIEENKEAKETRKKATEEVNKAIDELTKEVLEALQTAAEA | -0.879
